Compound activity (PubChem)
The entries come from a sample that favours hits as a whole.
Anthrax LF inh2 – blocks Bacillus anthracis lethal factor protease; P15917; multiplex microsphere protease cleavage assay, LF; hit rate 0.12% among 360,000; inhibition, % at 10 µM; note: plate controls were buffer without enzyme for full effect and enzyme alone for no effect
Autofluor counter – flagged as autofluorescent in microsphere protease counterscreen. AID 624483. fluorescence intensity (no concentration beside the values). hit rate 3.1% among 360,000. compound autofluorescence counterscreen, microsphere flow cytometry; hits give high values; in the data active = fluorescence intensity above about 16000; inconclusive = no clear call, values can overlap the other calls
BoNT-F LC inh – BoNT F light chain protease inhibition; hit rate 0.22% among 360,000; inhibition, % at 10 µM; Multiplex microsphere protease cleavage assay, flow cytometry; in the data active = inhibition above about 35%, passing the limit was not always enough; inconclusive = no clear call, values can overlap the other calls; note: plate controls were buffer without enzyme for full effect and enzyme alone for no effect
TcdB GH inh – TcdB glycohydrolase inhibition. P18177. TcdB glycohydrolase enzymatic assay, plate reader. hit rate 0.24% among 350,000. inhibition, % at 9.99 µM. AID 652162; in the data active = inhibition above about 10%
BoNT-A LC inh2 – BoNT A light chain protease inhibition; multiplex microsphere protease substrate cleavage, flow cytometry; inhibition, % at 10 µM; hit rate 0.17% among 360,000; note: plate controls were buffer without enzyme for full effect and enzyme alone for no effect
* marks the source's active call; other numbers are inactive results; ? = inconclusive; · = not tested or not shown. Cut-off read from the data, not from the text of the source, unless noted: active = inhibition above about 30%; inconclusive = no clear call, values can overlap the other calls; inactive = below that.

SMILES	Anthrax LF inh2	Autofluor counter	BoNT-F LC inh	TcdB GH inh	BoNT-A LC inh2
CCOC(=O)c1c(C)[nH]sc1=S	-7.2	4700	-30.3	·	-1.6
CCn1ncc(C2=NOC(C(=O)NCc3ccccc3)C2)c1C (stereo unspecified)	-1.1	26555*	-9.6	·	?
COc1cccc(-c2ccc3n(c2=O)C[C@@H]2[C@@H](CO)[C@H](C(=O)N(C)C)N(C(=O)C4CCCC4)[C@H]32)c1	·	·	·	0.2	·
O=C(Nc1cccc(C(F)(F)F)c1)C1CCCN(S(=O)(=O)c2cnc[nH]2)C1 (stereo unspecified)	-2.6	22065*	1.5	·	2.0
COc1ccc(Cl)cc1NC(=O)NC(C)c1ccncc1 (stereo unspecified)	0.1	17204*	-4.0	·	-2.4
Cc1ccc(NC(=O)CSc2nnc(-c3cnccn3)n2Cc2ccco2)cc1	-5.1	17381*	-5.9	·	-2.7
COc1ccc2c(c1)CCc1c(C(=O)Nc3ccc(OC)c(OC)c3)noc1-2	-1.2	20591*	-3.0	·	-1.9
C[C@H]1CN([C@@H](C)CO)C(=O)CCCn2cc(nn2)CO[C@H]1CN(C)Cc1ccc(Oc2ccccc2)cc1	·	·	·	-2.1	·
O=C(NC1Cc2ccccc2C1)[C@@H]1[C@@H](CO)[C@@H]2Cn3c(ccc(C4=CCCC4)c3=O)[C@H]1N2	·	·	·	0.3	·
CCc1ccc(OCCNC(=O)c2ccc(S(=O)(=O)N(C)C)cc2)cc1	-2.5	22522*	0.2	·	0.0
CN1[C@H](C(=O)NC2CCC2)[C@@H](CO)[C@@H]2Cn3c(ccc(-c4cccc(F)c4)c3=O)[C@@H]21	·	·	·	0.4	·
COC(=O)[C@H]1[C@H](CO)[C@H]2Cn3c(ccc(C4=CCCCC4)c3=O)[C@H]2N1CCC(F)(F)F	·	·	·	-0.4	·
CO[C@@H](C(=O)N(C)C[C@@H]1OCc2ccccc2-c2ccccc2C(=O)N([C@H](C)CO)C[C@@H]1C)c1ccccc1	·	·	·	1.7	·
CCC1CCCCN1C(=O)C1CC(c2cc(Cl)c(OC)cc2OC)=NO1 (stereo unspecified)	1.2	5380	-5.9	·	-0.4
O=C(c1ccccc1)[C@@H]1[C@@H](C(=O)c2ccc(F)cc2)[C@@]2(C(=O)Nc3ccccc32)[C@H]2c3ccccc3C=CN12	29.3	7809	17.3	-0.7	39.2*
CC(COC(=O)c1ccccc1)(COC(=O)c1ccccc1)/[N+]([O-])=C/c1ccccc1	1.7	2282	1.5	-0.2	-0.1
C=CCn1c(COc2ccccc2-c2ccccc2)nnc1SCC(=O)NC(=O)NCc1ccco1	-2.4	21241*	-5.7	0.5	-3.9
COc1ccc(NS(=O)(=O)c2ccc3c(c2)OCCO3)cc1OC	0.7	4983	2.6	-1.8	-0.3
CC(=O)N1CCN(C2=NC(=O)C(=C3CCCCC3)S2)CC1	-3.3	2410	-2.2	·	0.0
CCOC(=O)N1CCN=C1SCc1ccc(Cl)c(Cl)c1	-7.2	4642	-7.4	11.9*	-3.5
CCN(c1ccccc1)c1nc2ccsc2c(=O)s1	0.8	15914	1.6	·	1.8
CCN(CC)S(=O)(=O)c1ccc(OC)c(NC(=O)/C=C/c2ccco2)c1	-3.6	5086	34.7*	0.3	3.8
Cc1nc2c([nH]c3ccc(Br)cc32)s1	-1.2	20775*	-0.5	·	-0.4
COc1ccccc1-c1nc(-c2ccc(Br)cc2)no1	-1.4	10052	-2.9	·	-1.8
Cc1cccc(-c2nnc3sc(-c4ccccc4C)nn23)c1	-3.9	16434*	-4.1	·	-1.3
SMILES	Anthrax LF inh2	Autofluor counter	BoNT-F LC inh	TcdB GH inh	BoNT-A LC inh2
O=S(=O)(N1CCCCCC1)N1CCN(S(=O)(=O)N2CCCCC2)CC1	-0.2	19718*	2.8	0.7	1.3
Cc1ccc(N(c2ncnc(N)c2[N+](=O)[O-])C2CCCCC2)cc1	0.1	23258*	0.9	·	-0.1
O=C(Cc1ccncc1)NCC[C@H]1CC[C@@H](NC(=O)C2CCCCC2)[C@@H](CO)O1	·	·	·	-2.1	·
CN(C1CCCCC1)S(=O)(=O)Cc1ccccc1	3.4	22622*	2.1	1.2	3.3
O=C(N[C@H]1CC[C@H](CCNS(=O)(=O)c2ccc(F)cc2)O[C@@H]1CO)c1cnccn1	·	·	·	0.2	·
COc1cc(OC)c(C2=NOC(C(=O)N3CCCc4ccccc43)C2)cc1Cl (stereo unspecified)	-7.1	23619*	0.2	·	-1.7
COc1ccc(C(=O)COC(=O)[C@H](C)Nc2ccc(C(F)(F)F)cc2[N+](=O)[O-])cc1	-3.7	3860	-16.6	·	-0.3
Cc1ccc(/C=c2\sc3nc(-c4ccccc4Br)nn3c2=O)o1	6.6	3367	-15.1	·	5.2
COc1ccccc1NC(=S)NC(=O)c1c(-c2ccccc2Cl)noc1C	-0.8	2747	-6.6	-0.3	-0.1
CCCN1[C@@H]2c3ccc(-c4cccc(F)c4)c(=O)n3C[C@H]1[C@H](CO)[C@H]2C(=O)NCC	·	·	·	0.3	·
